MITF inh – MITF inhibition | TRPM1 promoter luciferase, luminescence, 24 h | inhibition, % (no concentration beside the values) | 0.28% of 37,000 active; in the data active = inhibition above about 85%; inconclusive = no clear call, values can overlap the other calls; inactive = below about 68%;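 note: human melanocyte line stably carrying TRPM1 promoter luciferase reporter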
Shh pathway inh – Sonic Hedgehog pathway inhibition | 2.1% of 22,000 active | Shh-LIGHT2 Gli-luciferase reporter, 30 h | AID 2313 | inhibition, % (no concentration beside the values);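 active = mean inhibition across valid replicates above about 65%, limit read from the data; inconclusive = mean under the limit, yet half or more replicates past it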;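 note: pathway switched on by Shh-conditioned medium diluted 1 in 25 in low serum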
NOMO-1 viab – STK33 inhibitor candidate reducing NOMO-1 cell viability. NOMO-1 AML viability, CellTiter-Glo luminescence, 72 h. inhibition, % (concentration not given with the values). 7.5% of 37,000 active; in the data active = inhibition above about 80%; inconclusive = no clear call, values can overlap the other calls
A number is an active result; n = inactive; u = inconclusive; x = not tested or not shown. An excerpt weighted towards active compounds, which were near 7.9% of everything screened.

SMILES	MITF inh	Shh pathway inh	NOMO-1 viab
C[C@@H]1CN([C@H](C)CO)C(=O)c2cc(NS(=O)(=O)c3ccc(F)cc3)ccc2O[C@H]1CN(C)Cc1ccc(C(F)(F)F)cc1	n	x	80.7
CNC[C@H]1Oc2ccc(NC(=O)NC(C)C)cc2CC(=O)N([C@H](C)CO)C[C@H]1C	n	n	n
c1ccc2c(Cc3c[nH]c4ccccc34)c[nH]c2c1	n	n	n
CCc1cc(C(c2ccc(Cl)cc2)N2CCN(CCO)CC2)c(NC(=O)c2ccccc2)s1 (stereo not given)	n	81.2	116.8
C[C@@H]1CN([C@@H](C)CO)C(=O)c2cccc(NC(=O)CCCCCC(=O)Nc3ccccc3N)c2O[C@H]1CN(C)Cc1ccncc1	n	x	n
C[C@H]1CN([C@@H](C)CO)C(=O)Cc2cc(NC(=O)Nc3ccc(C(F)(F)F)cc3)ccc2O[C@H]1CN(C)S(C)(=O)=O	n	x	89.7
Cc1noc(C)c1S(=O)(=O)N(C)C[C@H]1OCCCC[C@@H](C)Oc2ccc(NC(=O)Nc3ccc(C(F)(F)F)cc3)cc2C(=O)N([C@H](C)CO)C[C@@H]1C	n	n	104
Cc1ccc(S(=O)(=O)Nc2ccc3c(c2)C(=O)N([C@H](C)CO)C[C@H](C)[C@H](CN(C)Cc2ccc(C(F)(F)F)cc2)O3)cc1	n	n	93.2
Cc1ccc(-c2nc3cc(Cl)cc(Cl)c3o2)cc1NC(=O)COc1ccccc1	n	x	n
C[C@@H]1CN([C@@H](C)CO)C(=O)c2cc(N(C)C)ccc2O[C@H]1CN(C)C(=O)NC1CCCCC1	n	n	n
C[C@@H]1CN([C@@H](C)CO)C(=O)c2cc(NC(=O)Nc3ccc(C(F)(F)F)cc3)ccc2O[C@H]1CN(C)S(=O)(=O)c1cccs1	n	x	93
Cc1cc(C)c(S(=O)(=O)N(C)CC(=O)Nc2cc([N+](=O)[O-])ccc2C)c(C)c1	n	x	n
COc1cc(O)c(C(=O)c2c(C)cc(O)cc2OC)c(O)c1	n	n	121
O=C1C=C(NC2CCCC2)CC(c2ccccc2)C1 (stereo not given)	n	n	111
C[C@@H]1CN([C@@H](C)CO)C(=O)c2cc(NC(=O)NC3CCCCC3)ccc2O[C@H]1CN(C)Cc1ccc(-c2ccccc2)cc1	n	n	100
Cc1ccc(S(=O)(=O)Nc2ccc3c(c2)CC(=O)N([C@H](C)CO)C[C@@H](C)[C@@H](CN(C)C(=O)Nc2ccc4c(c2)OCO4)O3)cc1	n	n	n
C[C@@H]1CN([C@@H](C)CO)C(=O)c2cc(NC(=O)Nc3ccc(F)cc3)ccc2O[C@@H]1CN(C)S(=O)(=O)c1cccs1	n	n	n
Cc1cc(C(=O)Nc2cccc3c2O[C@@H](CN(C)S(=O)(=O)c2ccc(Cl)cc2)[C@H](C)CN([C@@H](C)CO)C3=O)n(C)n1	n	n	n
CCCCC(=O)N1c2ccccc2C(Nc2ccccc2)CC1C (stereo not given)	n	n	n
C[C@H]1CN([C@@H](C)CO)C(=O)Cc2cc(NC(=O)Nc3ccc(F)cc3)ccc2O[C@H]1CN(C)Cc1ccc(C(=O)Nc2ccccc2N)cc1	n	x	128.3
C[C@H]1CN([C@@H](C)CO)C(=O)Cc2cc(NC(=O)c3ccncc3)ccc2O[C@@H]1CN(C)Cc1ccc(C(=O)Nc2ccccc2N)cc1	n	x	n
O=C(O)CN(c1ccccc1)S(=O)(=O)c1ccc(Cl)cc1	n	x	n
Cc1nn(CC(O)COc2ccc3c(c2)CCC3)c(C)c1Br (stereo not given)	n	x	95.9
COc1ccc(NC(=O)Nc2ccc3c(c2)CC(=O)N([C@@H](C)CO)C[C@H](C)[C@@H](CN(C)Cc2ccc(C(=O)Nc4ccccc4N)cc2)O3)cc1	n	x	n
COc1ccc(C)cc1S(=O)(=O)N1CCCC(C(=O)Nc2ccccc2F)C1 (stereo not given)	n	x	n
SMILES	MITF inh	Shh pathway inh	NOMO-1 viab
C[C@@H]1CN([C@H](C)CO)C(=O)Cc2cc(NS(=O)(=O)c3ccccc3)ccc2O[C@H]1CN(C)Cc1ccc(C(F)(F)F)cc1	n	n	n
Cc1ccc(S(=O)(=O)Nc2cccc3c2O[C@@H](CN(C)Cc2ccc(-c4ccccc4)cc2)[C@@H](C)CN([C@@H](C)CO)C3=O)cc1	n	n	91
CC1=CC(=O)OC1(O)CCC(C)CC(=O)O (stereo not given)	x	n	x
C[C@@H]1CN([C@@H](C)CO)C(=O)Cc2cc(NC(=O)CCCCCC(=O)Nc3ccccc3N)ccc2O[C@@H]1CN(C)S(=O)(=O)c1ccc(F)cc1	n	x	n
Cc1ccc(NC(=S)NC(=O)C23CC4CCC(CC(C4)C2)C3)cc1	n	n	n
O=C(CCN1C(=O)C2C3c4ccccc4C(c4ccccc43)C2C1=O)Oc1cccc2cccnc12 (stereo not given)	n	x	118.0
COc1ccc(N(CC(=O)Nc2c(C)cc(C)cc2C)S(C)(=O)=O)cc1Cl	n	x	n
C[C@@H]1CN([C@@H](C)CO)C(=O)Cc2cc(NS(=O)(=O)c3cn(C)cn3)ccc2O[C@@H]1CN(C)CC1CC1	n	x	n
O=C(O)CCC(=O)Cc1ccccc1	u	n	n
O=C(CSc1nnnn1-c1ccccc1)N1c2ccccc2CCc2ccccc21	n	u	n

Source: PubChem (Broad Institute)
